# Source: PubChem BioAssay (National Center for Advancing Translational Sciences (NCATS))
# Shown are actives, neighbours in structure and some others; about 9.2% of the full set was active somewhere.
# SMN2 splice enh: qHTS Assay for Enhancers of SMN2 Splice Variant Expression | HEK293 SMN2-luciferase splicing reporter, luminescence, 30-36 h | Potency, µM (doses to about 46.1 µM), inactives show top-dose activity change, positive = activation, usual class: activators | hit rate 2.8% among 210,000 | AID 1458, 2008; also: % of control where 0% means no effect; nearly all actives have a fitted effect of over 55% in size
#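 qHTS luciferase splicing reporter: luminescence rises when SMN2 exon 7 is included in transfected HEK293 cells. Compound exposure lasted 30-36 h at 37C, with 4.5 mM final sodium butyrate as control, followed by a ONE-Glo read.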
# NPC1 promoter act: qHTS Assay for NPC1 Promoter Activators; AID 485313, 2010; hit rate 2.4% among 320,000; Huh7 NPC1 promoter luciferase reporter, 24 h; Potency, µM (doses to about 9.22 µM), for the others: at the top dose activation, actives largely listed as activators; also: % of control where 0% means no effect; nearly all actives have a fitted effect of over 60% in size
#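 Cells: Huh7 expressing luciferase under the NPC1 promoter, 1500/well. Seeded 2 h, compound added, incubated 24 h at 37 °C. Luciferase reagent, 10 min ambient, then luminescence.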
# Rab9 prom act: qHTS Assay for Rab9 Promoter Activators. hit rate 2.8% among 320,000. AID 485297, 2010. Huh7 Rab9 promoter-luciferase reporter, luminescence, 24 h. Potency, µM (series often up to 9.22 µM), for inactives: at the highest dose activation, negative = inhibition, most hits filed as activators; also: % of control where 0% means no effect; nearly all actives have a fitted effect of over 60% in size
#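 Huh7 cells stably carrying a Rab9 promoter-luciferase reporter, 1500 cells per well in OP-MEM I with 10% FBS, treated with compound 24 hours at 37C. Luciferase activity read by luminescence after 10 minutes with Amplite reagent.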
# ELG1 DNA repair: qHTS screen for small molecules that inhibit ELG1-dependent DNA repair in human embryonic kidney (HEK293T) cells expressing luciferase-tagged ELG1; hit rate 2.3% among 330,000; AID 504467, 2011; HEK293T ELG1-luciferase reporter, luminescence, 16 h; DNA damage induced by 5-fluorouridine; Potency, µM (doses to about 46.1 µM), for the others: at the top dose activity change, negative = inhibition, actives largely listed as inhibitors; also: % is scaled to controls: 0 for no effect and ±100 for the full control effect; nearly all actives have a fitted effect of over 55% in size
#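 Cells (2,000 per well) received 5-fluorouridine plus test compound or DMSO and were incubated 16 hr at 37 °C, 5% CO2. Luciferase activity was read by luminescence 30 min after ONE-Glo addition; signal suppression marked inhibition of damage-induced ELG1 function.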
# ELG1 genotoxic: qHTS screen for small molecules that induce genotoxicity in human embryonic kidney (HEK293T) cells expressing luciferase-tagged ELG1. HEK293T ELG1-luciferase reporter, luminescence, 16 h. Potency, µM (series often up to 46 µM), for inactives: top-dose activity change, positive = activation, hits mostly activators. hit rate 1.3% among 330,000; also: % of control where 0% means no effect; nearly all actives have a fitted effect of over 60% in size
#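 Screening used a luciferase reporter fused to human ELG1 in HEK293T cells. Luminescence was read on a CCD plate imager after 16 hr exposure and 30 min ONE-Glo incubation.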
# FLuc counter: qHTS profiling assay for firefly luciferase inhibitor/activator using purifed enzyme and Km concentrations of substrates (counterscreen for miR-21 project); Luciferin 4-monooxygenase (Photinus pyralis), P08659; purified FLuc, Km substrates, luminescence inhibition; Potency, µM (top dose mostly 57.5 µM), without a hit: at the highest dose activity change, negative = inhibition, actives largely listed as inhibitors; hit rate 6.9% among 360,000; AID 588342, 2011;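 also: plate controls were vehicle for no effect and reference inhibitor for full effect; nearly all actives have a fitted effect of over 55% in size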
# Target sequence (P08659 whole entry, looked up): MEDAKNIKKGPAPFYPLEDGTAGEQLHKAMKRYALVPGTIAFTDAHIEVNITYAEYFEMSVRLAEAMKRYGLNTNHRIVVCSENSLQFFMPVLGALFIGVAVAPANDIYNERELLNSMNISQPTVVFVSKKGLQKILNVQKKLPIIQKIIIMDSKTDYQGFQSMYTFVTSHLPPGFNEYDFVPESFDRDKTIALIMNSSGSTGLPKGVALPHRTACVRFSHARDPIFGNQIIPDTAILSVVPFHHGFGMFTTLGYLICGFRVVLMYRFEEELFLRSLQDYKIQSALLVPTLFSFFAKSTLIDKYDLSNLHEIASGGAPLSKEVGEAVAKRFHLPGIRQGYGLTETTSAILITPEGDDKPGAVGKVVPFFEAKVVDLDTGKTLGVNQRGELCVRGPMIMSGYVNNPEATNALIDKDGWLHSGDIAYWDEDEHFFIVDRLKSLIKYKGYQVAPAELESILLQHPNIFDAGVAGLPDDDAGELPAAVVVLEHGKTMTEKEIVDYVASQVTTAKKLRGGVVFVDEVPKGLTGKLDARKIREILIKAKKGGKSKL
#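 Biochemical qHTS of compounds, final roughly 60 µM downward over six points, against 10 nM purified firefly luciferase using Km concentrations of substrates (10 uM D-luciferin, 10 uM ATP) in Tris acetate pH 7.5 buffer; luminescence output.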
# Starred values were filed as active, the others as inactive; u = inconclusive; x = not tested or not shown; [ ] = remark or other dose. Calls follow the shape of the dose curve; as a rule, active = well fitted curve in the direction sought with a large enough effect; inconclusive = small, poorly fitted or top-dose-only effect, or another doubt; inactive = no such curve, though single readings can be large; an effect the other way counts as inactive or inconclusive. Potency is read from the fitted curve at half-maximal effect.
SMILES,SMN2 splice enh,NPC1 promoter act,Rab9 prom act,ELG1 DNA repair,ELG1 genotoxic,FLuc counter
O=C(Nc1ccc(Cl)cc1)Nc1ccccc1CC[N+](=O)[O-],u,13%,3%,-9%,-7%,u
N#C/C(=C\c1ccc(N2CCOCC2)o1)C(=O)Nc1ccc(O)cc1,16µM*,22%,25%,u,u,5.4µM*
O=C(Nc1ccc(N2CCN(C(=O)c3cccs3)CC2)cc1)c1cccc(F)c1,x,-3%,3%,15µM*,-11%,-6%
CCOC(=O)C1=NN(c2ccccc2)C(=O)/C1=C\c1ccc(N(C)C)cc1,-1%,-1%,-5%,u,14%,-5%
CC(=O)Nc1nc(=O)c2ccccc2s1,18%,1%,3%,u,0%,-1%
COC(=O)c1sc(NC(=O)/C=C/c2ccccc2Cl)nc1C,u,9%,-8%,21%,-16%,-11%
CC(C)CC(=O)Nc1ccc(-c2cn3cccnc3n2)cc1,x,u,28%,u,u,15µM*
COc1cccc(CNC(=O)C2=Cc3cccc(OC)c3OC2)c1,23%,0%,7%,u,-8%,-12%
Cc1cc(C)c(NC(=O)CNC(=O)c2cc(C3CC3)nn2-c2ccccc2)c(C)c1,x,1%,-4%,-7%,1%,4%
O=C(c1ccc2ccccc2n1)N1CCN(S(=O)(=O)c2ccccc2)CC1,x,x,x,-4%,-4%,x
Cc1nn(C)c(Cl)c1CN1CCCC(C(=O)Nc2cccc(-n3cccn3)c2)C1 (stereo not given),x,-8%,0%,16µM*,-18%,1%
Cc1ccc2[nH]c(C(=O)Nc3ccccc3)cc2c1,x,x,x,x,x,2.1µM*
O=C(NCC1COc2ccccc2O1)c1cc(S(=O)(=O)N2CCOCC2)c(Cl)cc1Cl (stereo not given),x,3%,-6%,18µM*,-8%,-2%
CCC(Oc1ccccc1)C(=O)Nc1ccc(O)c(-c2nc3cc(C)ccc3o2)c1 (stereo not given),x,x,x,x,x,15µM*
COc1ccccc1OCC(=O)NC1CCSc2ccccc21 (stereo not given),x,-1%,-2%,17%,-2%,2%
O=C(CNC(=O)C(c1ccccc1)c1ccccc1)N/N=C\c1ccc(C(=O)O)cc1,x,2%,-2%,u,-1%,0%
S=c1nc(-c2ccccc2)oc2c1CCCC2,24%,u,u,u,16%,13µM*
Cc1nn(-c2ccc(N3CCCCC3)nn2)c(C)c1CCC(=O)Nc1ccccc1F,x,u,u,u,0%,19µM*
Cn1cccc1C(=O)N1CCC2(CC1)CCN(c1cccc(-c3ccccc3)c1)CC2,-53%,x,x,x,x,x
Cc1nc2ccc(NC(=O)c3ccccc3)cc2s1,22µM*,2.8µM*,2.8µM*,u,u,19µM*
C(=N\Nc1nc2ccccc2[nH]1)/c1cccc2nccnc12,x,-5%,-4%,u,u,u
COc1cc(-c2cc(C(=O)N3CCN(c4ccccn4)CC3)c3ccccc3n2)cc(OC)c1OC,18%,-4%,-6%,8.2µM*,-5%,0%
COC(=O)N/N=C/c1cn(Cc2ccccc2F)c2ccccc12,x,-5%,-3%,21µM*,1%,-12%
C/C(=N/NC(=O)c1ccc(Br)s1)c1ccncc1,x,u,23%,u,10%,u
CN(C)S(=O)(=O)c1ccc2c(c1)c(=O)c(C(=O)N1CCN(c3cccc(Cl)c3)CC1)cn2C,8%,x,x,x,x,4%
SMILES,SMN2 splice enh,NPC1 promoter act,Rab9 prom act,ELG1 DNA repair,ELG1 genotoxic,FLuc counter
Cc1oc2ccc(OCC(N)=O)cc2c1C(=O)OC(C)C,-27%,-4%,2%,u,-2%,3%
Cc1ccc(Nc2ncc3c(n2)CC(C)(C)CC3=O)cc1,11µM*,2.2µM*,1.6µM*,u,u,12µM*
O=C(Nc1cccnc1)c1cc(-c2ccccc2)on1,0%,1%,-8%,-1%,2%,4.8µM*
Cc1ccccc1C(=O)NC1CCN(Cc2nnnn2CCc2ccccc2)CC1,-1%,1%,2%,-3%,-2%,3%
Cc1cc2cc3c(cc2nc1SCC(=O)N1CCCC1)OCCO3,x,1%,0%,u,-4%,-4%
O=C(/C=C/N1CCOCC1)c1coc2ccccc12,x,1.6µM*,1.4µM*,u,u,9.5µM*
O=C(COc1ccccc1Cl)Nc1ccccc1C(=O)Nc1cccc(C(=O)O)c1,x,u,u,u,u,7.6µM*
CC(C)n1ncc2c(C(=O)Nc3cccc(S(=O)(=O)N(C)C)c3)cc(C3CC3)nc21,x,-2%,3%,21µM*,-9%,0%
N=C1C(c2nc3ccccc3s2)=C(O)CN1Cc1ccco1,u,u,u,u,9.2µM*,u
C/C(=N\Nc1nc(C)cc(-c2ccccc2)n1)c1ccc(F)cc1,x,1%,-1%,-6%,-3%,u
CN1CC(=O)N(CC(=O)Nc2ccc3c(c2)CCC3)C1=O,21%,-5%,0%,11%,-2%,-1%
Cc1cc(C)c(C(=O)Cn2nc(C(=O)O)c3ccccc3c2=O)cc1C,x,-6%,11%,u,0%,6µM*
COC(=O)CC1C(=O)NCCN1C(=O)CSc1nc2cc(Cl)ccc2o1 (stereo not given),3%,-2%,-1%,-5%,0%,0%
COc1ccccc1NS(=O)(=O)c1ccc2nc(CCl)[nH]c2c1,x,-10%,-4%,u,0%,1%
N#C/C(=C/c1ccc(N2CCOCC2)o1)c1nc2ccccc2[nH]1,2µM*,3.5µM*,1µM*,u,2.3µM*,0.54µM*
COc1ccc(-c2cc3ccc(OCC(C)=O)cc3oc2=O)cc1OC,x,4µM*,2µM*,u,u,15µM*
O=C(COc1ccc(Cl)cc1Cl)N/N=C/c1ccc[nH]1,x,-44%,-52%,u,9%,13µM*
CCOc1cccc2sc(N(CCN(CC)CC)C(=O)c3ccco3)nc12,x,x,x,x,x,-8%
